Measured values taken from PubChem BioAssay AID1159580 (chemical genetic matrix, 2015).
Out of some 5,500 compounds screened, about 2,000 (36%) were called active. About 18% were inconclusive and are not listed. No stated cut-off is given here; in the data, active means normalized growth mostly below about 0.91 (no sharp cut-off); inconclusive means no clear call, values can overlap the other calls; inactive means mostly above about 0.92. The list shows a part of the results.

Experiment: chemical genetic growth profiling, strain panel (AID 1159580);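 further: tested at 20 µM; growth read once vehicle control cultures reached saturation at 30 °C; 1 = growth at the plate median or of vehicle wells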
Details: growth OD

Measured: normalized growth

CN(N=O)C(=O)N[C@@H]1[C@@H](O)[C@H](O)[C@@H](CO)O[C@@H]1O
inactive: S. cerevisiae deletion strains, locus YJL187C, strain SWE1 (second series), stronger effect = lower value 1.01 | S. cerevisiae deletion strains, locus YJR043C, strain POL32, stronger effect = lower value 1.01 | S. cerevisiae deletion strains, locus YJR066W, strain TOR1, stronger effect = lower value 0.99 | S. cerevisiae deletion strains, locus YKL009W, strain mrt4, stronger effect = lower value 1.05 | S. cerevisiae deletion strains, locus YKL068W, stronger effect = lower value 1 | S. cerevisiae deletion strains, locus YKL085W, strain MDH1 (second series), stronger effect = lower value 1.01 | S. cerevisiae deletion strains, locus YKL085W, strain MDH1, stronger effect = lower value 1.01 | S. cerevisiae deletion strains, locus YKL160W, strain elf1, stronger effect = lower value 1.02 | S. cerevisiae deletion strains, locus YKR001C, strain vps1, stronger effect = lower value 1 | S. cerevisiae deletion strains, locus YKR026C, strain gcn3, stronger effect = lower value 0.973 | S. cerevisiae deletion strains, locus YKR091W, strain srl3, stronger effect = lower value 0.988 | S. cerevisiae deletion strains, locus YLL001W, strain dnm1, stronger effect = lower value 0.987 | S. cerevisiae deletion strains, locus YLL026W, stronger effect = lower value 0.994 | S. cerevisiae deletion strains, locus YLL041C, strain sdh2, stronger effect = lower value 0.971 | S. cerevisiae deletion strains, locus YLR027C, strain aat2, stronger effect = lower value 1.01 | S. cerevisiae deletion strains, locus YLR039C, strain RIC1, stronger effect = lower value 1.03 | S. cerevisiae deletion strains, locus YLR058C, strain SHM2, stronger effect = lower value 1.01 | S. cerevisiae deletion strains, locus YLR102C, strain apc9, stronger effect = lower value 0.999 | S. cerevisiae deletion strains, locus YLR113W, strain HOG1, stronger effect = lower value 1.03 | S. cerevisiae deletion strains, locus YLR221C, strain rsa3, stronger effect = lower value 0.99 | S. cerevisiae deletion strains, locus YLR258W, strain gsy2, stronger effect = lower value 0.985 | S. cerevisiae deletion strains, locus YLR262C, strain YPT6 (second series), stronger effect = lower value 0.978 | S. cerevisiae deletion strains, locus YLR262C, strain YPT6, stronger effect = lower value 1.02 | S. cerevisiae deletion strains, locus YLR268W, strain sec22, stronger effect = lower value 0.999 | S. cerevisiae deletion strains, locus YLR320W, strain mms22, stronger effect = lower value 0.977 | S. cerevisiae deletion strains, locus YLR330W, strain CHS5, stronger effect = lower value 1.01 | S. cerevisiae deletion strains, locus YLR342W, strain FKS1 (second series), stronger effect = lower value 1.06 | S. cerevisiae deletion strains, locus YLR342W, strain FKS1, stronger effect = lower value 1.01 | S. cerevisiae deletion strains, locus YLR357W, strain rsc2, stronger effect = lower value 0.958 | S. cerevisiae deletion strains, locus YLR370C, strain arc18, stronger effect = lower value 0.999 | S. cerevisiae deletion strains, locus YLR371W, strain rom2, stronger effect = lower value 1.02 | S. cerevisiae deletion strains, locus YLR384C, strain iki3, stronger effect = lower value 0.986 | S. cerevisiae deletion strains, locus YLR418C, strain cdc73, stronger effect = lower value 0.994 | S. cerevisiae deletion strains, locus YML016C, strain PPZ1, stronger effect = lower value 1 | S. cerevisiae deletion strains, locus YML032C, strain rad52, stronger effect = lower value 1.02 | S. cerevisiae deletion strains, locus YML120C, strain ndi1, stronger effect = lower value 0.986 | S. cerevisiae deletion strains, locus YML124C, strain tub3, stronger effect = lower value 1 | S. cerevisiae deletion strains, locus YMR058W, strain fet3, stronger effect = lower value 1 | S. cerevisiae deletion strains, locus YMR078C, strain ctf18, stronger effect = lower value 1.01 | S. cerevisiae deletion strains, locus YMR125W, strain sto1, stronger effect = lower value 0.954 | S. cerevisiae deletion strains, locus YMR129W, stronger effect = lower value 1 | S. cerevisiae deletion strains, locus YMR205C, strain PFK2, stronger effect = lower value 0.98 | S. cerevisiae deletion strains, locus YMR223W, strain ubp8, stronger effect = lower value 1.04 | S. cerevisiae deletion strains, locus YMR231W, strain pep5, stronger effect = lower value 0.994 | S. cerevisiae deletion strains, locus YMR307W, strain GAS1, stronger effect = lower value 1.04 | S. cerevisiae deletion strains, locus YNL067W, strain RPL9B, stronger effect = lower value 1.03 | S. cerevisiae deletion strains, locus YNL071W, strain lat1, stronger effect = lower value 0.983 | S. cerevisiae deletion strains, locus YNL128W, strain TEP1, stronger effect = lower value 1.03 | S. cerevisiae deletion strains, locus YNL153C, strain GIM3, stronger effect = lower value 0.997 | S. cerevisiae deletion strains, locus YNL183C, strain NPR1, stronger effect = lower value 0.983 | S. cerevisiae deletion strains, locus YNL209W, strain ssb2, stronger effect = lower value 0.982 | S. cerevisiae deletion strains, locus YNL233W, strain BNI4, stronger effect = lower value 1.01 | S. cerevisiae deletion strains, locus YNL248C, strain rpa49, stronger effect = lower value 0.978 | S. cerevisiae deletion strains, locus YNL250W, strain rad50, stronger effect = lower value 1.03 | S. cerevisiae deletion strains, locus YNL271C, strain bni1, stronger effect = lower value 1 | S. cerevisiae deletion strains, locus YNL298W, strain CLA4, stronger effect = lower value 1.01 | S. cerevisiae deletion strains, locus YNL307C, strain MCK1, stronger effect = lower value 1.02 | S. cerevisiae deletion strains, locus YNL322C, strain KRE1 (second series), stronger effect = lower value 1.01 | S. cerevisiae deletion strains, locus YNR049C, strain mso1, stronger effect = lower value 0.983 | S. cerevisiae deletion strains, locus YNR052C, strain pop2, stronger effect = lower value 1.01 | S. cerevisiae deletion strains, locus YOL012C, strain htz1 0.87 | S. cerevisiae deletion strains, locus YOL147C, strain pex11, stronger effect = lower value 1.01 | S. cerevisiae deletion strains, locus YOR001W, strain rrp6, stronger effect = lower value 0.995 | S. cerevisiae deletion strains, locus YOR061W, strain CKA2, stronger effect = lower value 1.01 | S. cerevisiae deletion strains, locus YOR069W, strain VPS5, stronger effect = lower value 1.01 | S. cerevisiae deletion strains, locus YOR070C, strain gyp1, stronger effect = lower value 1.01 | S. cerevisiae deletion strains, locus YOR080W, strain dia2, stronger effect = lower value 0.996 | S. cerevisiae deletion strains, locus YOR083W, strain WHI5, stronger effect = lower value 0.986 | S. cerevisiae deletion strains, locus YOR106W, strain vam3, stronger effect = lower value 1.01 | S. cerevisiae deletion strains, locus YOR136W, strain idh2, stronger effect = lower value 1 | S. cerevisiae deletion strains, locus YOR144C, strain elg1, stronger effect = lower value 1.01 | S. cerevisiae deletion strains, locus YOR184W, strain ser1, stronger effect = lower value 1.01 | S. cerevisiae deletion strains, locus YOR231W, strain MKK1, stronger effect = lower value 1.02 | S. cerevisiae deletion strains, locus YOR265W, strain rbl2, stronger effect = lower value 1 | S. cerevisiae deletion strains, locus YOR270C, strain vph1, stronger effect = lower value 0.936 | S. cerevisiae deletion strains, locus YOR290C, strain snf2, stronger effect = lower value 1 | S. cerevisiae deletion strains, locus YOR316C, strain cot1, stronger effect = lower value 1 | S. cerevisiae deletion strains, locus YPL051W, strain arl3, stronger effect = lower value 1.02 | S. cerevisiae deletion strains, locus YPL078C, strain atp4, stronger effect = lower value 0.993 | S. cerevisiae deletion strains, locus YPL106C, strain sse1, stronger effect = lower value 1.02 | S. cerevisiae deletion strains, locus YPL240C, strain hsp82, stronger effect = lower value 0.983 | S. cerevisiae deletion strains, locus YPL256C, strain CLN2, stronger effect = lower value 1.06 | S. cerevisiae deletion strains, locus YPR119W, strain clb2, stronger effect = lower value 1 | S. cerevisiae deletion strains, locus YPR141C, strain kar3, stronger effect = lower value 0.996 | S. cerevisiae deletion strains, locus YPR163C, strain tif3, stronger effect = lower value 1 | S. cerevisiae deletion strains, locus YPR167C, strain met16, stronger effect = lower value 1.01 | S. cerevisiae deletion strains, strain wtn01, stronger effect = lower value 1 | S. cerevisiae strains, strain wild type, stronger effect = lower value 1.01
